# Source: PubChem BioAssay (NCATS)
# Results filed as inconclusive are left out. Calls of active or inactive are those of the source. Calls follow the shape of the dose curve; as a rule, active = well fitted cell-killing curve with a large enough effect; inconclusive = small, poorly fitted or top-dose-only effect, or effect the other way; inactive = flat fitted curve, though single readings scatter.
# Assay: qHTS for Inhibitors of ATXN expression: Validation of Cytotoxic Assay (AID 588349)
# Settings: cytotoxicity counter-screen for ATXN expression inhibitors, cell viability; series mostly up to 57.1 µM; activity change, negative = cytotoxicity: at the top concentration
# From the text: Spinocerebellar ataxia type 2 (SCA2) is a multisystem neurodegenerative disease caused by a dominantly-acting mutation leading to expansion of a polyQ domain in the ataxin-2 protein (ATXN2). SCA2 patients develop progressive ataxia and later lose function in other neuronal systems. Prominent parkinsonian signs develop in some patients. Similar to many neurodegenerative disorders, no symptomatic or disease-modifying treatments are known.
# The primary objective of project is to identify compounds inhibiting ATXN2 expression and to test them for efficacy in SCA2 mouse models. To this end, in a collaboration between Dr. Daniel Scoles and scientists at NCGC, a cell-based assay adapted to high-throughput screening has been developed to screen the NIH Molecular Libraries Small Molecule Repository (MLSMR). Confirmed qHTS active compounds will be tested for toxicity against the human neuron-like SH-SY5Y cell line. This line is the parental cell type used to generate the transgenic line used in the primary assay, and so should provide an isogenic control to test the inherent toxicity of qHTS actives.
# NIH Chemical Genomics Center [NCGC]
# NIH Molecular Libraries Probe Centers Network [MLPCN]
# Assay Submitter (PI): Stefan Pulst and Daniel Scoles, University of Utah
# […] cultured cells will be dosed with titrated compounds and incubated for 72 hr at 37 degrees C. Toxicity will be assessed using the CellTiter Glo kit (Promega), which uses intracellular ATP concentration as a viability marker.
# % is scaled to controls: 0 for no effect and ±100 for the full control effect.
Compound,"activity change, negative = cytotoxicity",outcome
O=c1[nH]oc2c1CCNC2,-6.8% (inactive),
CC(C)(C)NCC(O)c1ccccc1Cl (centres undefined),-17.3% (inactive),
COc1ccc2c(c1OC)C(=O)O[C@H]2[C@@H]1c2cc3c(cc2CCN1C)OCO3,-5.24% (inactive),
CC(NC(C)(C)C)C(=O)c1cccc(Cl)c1 (centres undefined),-5.61% (inactive),
NCCc1ccc(O)cc1,-17.5% (inactive),
C=C(C)[C@H]1CN[C@H](C(=O)O)[C@H]1CC(=O)O,-7.45% (inactive),
CCC1(c2ccc(N)cc2)CCC(=O)NC1=O (centres undefined),-13% (inactive),
O=P1(N(CCCl)CCCl)NCCCO1 (centres undefined),8.58% (inactive),
CC(C)N(CCC(C(N)=O)(c1ccccc1)c1ccccn1)C(C)C (centres undefined),,inactive
Cc1ncsc1CCCl,-3.63% (inactive),
CCCCC/C=C\C/C=C\C/C=C\C/C=C\CCCC(=O)NCC(=O)O,-16.7% (inactive),
CC(C)c1cccc(C(C)C)c1O,-5.58% (inactive),
O=C(O)CCCc1ccc(N(CCCl)CCCl)cc1,-2.18% (inactive),
CN1C(=O)CCS(=O)(=O)C1c1ccc(Cl)cc1 (centres undefined),-1.88% (inactive),
